Data published in PubChem BioAssay.
A number with no mark means an inactive call. The rule behind the calls is not given here.

What follows are compounds tested against Pantothenate synthetase (Mycobacterium tuberculosis (strain ATCC 25618 / H37Rv)) (UniProt P9WIL5) (assay: Coupled enzyme confirmation of inhibitors against recombinant Mtb PanC (AID 375;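 note: 0% = full reaction with vehicle and 100% = no enzyme background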)). Settings: coupled enzyme assay; at 10 µM, stronger effect = higher value.
Chain of Pantothenate synthetase (Mycobacterium tuberculosis (strain ATCC 25618 / H37Rv)) (P9WIL5 whole entry, looked up): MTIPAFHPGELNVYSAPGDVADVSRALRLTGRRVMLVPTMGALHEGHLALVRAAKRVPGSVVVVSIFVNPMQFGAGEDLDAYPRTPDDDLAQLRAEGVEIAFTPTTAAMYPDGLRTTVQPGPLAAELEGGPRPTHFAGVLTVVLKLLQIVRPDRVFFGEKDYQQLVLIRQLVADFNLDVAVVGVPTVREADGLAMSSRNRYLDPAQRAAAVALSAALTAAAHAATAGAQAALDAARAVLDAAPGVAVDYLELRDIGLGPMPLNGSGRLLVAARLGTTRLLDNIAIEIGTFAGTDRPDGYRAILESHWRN

| SMILES | inhibition [%] |
| --- | --- |
| CC(C)C[C@H]1C(=O)N2CCC[C@H]2[C@]2(O)O[C@](NC(=O)[C@@H]3C=C4c5cccc6[nH]c(Br)c(c56)CC4N(C)C3)(C(C)C)C(=O)N12 (stereo partly specified) | 4 |
| O=C(NCc1cccnc1)/C(=N\O)c1ccccc1 | 0 |
| NC(=O)c1cc(-c2ccccc2)nc(Oc2ccccc2)n1 | 1 |
| CC(C)(C)NC(=O)CSc1nnc(-c2ccccn2)n1-c1ccccc1 | 0 |
| CC(C)(C)C(=O)CCN1C(=O)C2(OCCO2)c2ccccc21 | 0 |
| COc1ccc(OC)c(N2Cc3cc(C)c(C)cc3C2)c1 | 3 |
| CCOc1ccc2nc(NC(=O)C3CCCN(S(=O)(=O)c4c(C)noc4C)C3)sc2c1 (stereo unspecified) | 0 |
| COc1cccc(-n2nc(C(=O)Nc3ccc4c(c3)OCO4)c3ccccc3c2=O)c1 | 0 |
| O=C(NCc1ccco1)c1cnc2n(c1=O)CCS2 | 0 |
| COc1cc2c(cc1OC)C(c1cc(OC)c(OC)c(OC)c1)NCC2 (stereo unspecified) | 0 |
| CN1Cc2c(N)cccc2C(c2ccccc2)C1 (stereo unspecified) | 0 |
| O=C(CCCn1c(=O)c2sccc2n(Cc2cc(=O)n3ccccc3n2)c1=O)NCc1ccco1 | 0 |
| Cc1ccc(C(c2nnnn2CCC(C)C)N2CCN(C)CC2)cc1 (stereo unspecified) | 2 |
| COc1ccc(N2CCN(CCNS(=O)(=O)c3cccc4nsnc34)CC2)cc1 | 2 |
| CC(=O)Nc1ccc(S(=O)(=O)N(CC(=O)O)Cc2ccccc2)cc1 | 7 |
| CCOc1ccccc1N1C(=O)c2ccc(C(=O)Nc3cccnc3)cc2C1=O | 4 |
